Results filed as inconclusive are left out. Activity calls are given as the source filed them. The call rests on the fitted dose curve; in most records, active means well fitted curve in the direction sought with a large enough effect in the repeat runs; inconclusive means weak or mixed curves; inactive means no such curve, though single readings can be large; an effect the other way counts as inactive or inconclusive.
System: not listed separately
Assay: qHTS assay to identify aromatase inhibitors - cell viability counter screen (AID 743084);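 further: cells stimulated with testosterone during compound exposure; nearly all actives have a fitted effect of over 55% in size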
Conditions: MCF-7 aro ERE viability, CellTiter-Fluor, 24 h; series mostly up to 70.3 µM; activity change, negative = cytotoxicity: at the top concentration
On the % scale 0 is the no-effect control and ±100 the full control effect; potency means the concentration at half of the fitted maximal effect.

Compound | Potency | activity change, negative = cytotoxicity
Cc1onc(-c2c(F)cccc2Cl)c1C(=O)N[C@@H]1C(=O)N2[C@@H]1SC(C)(C)[C@@H]2C(=O)O | inactive | –
CO/N=C(\C(=O)N[C@@H]1C(=O)N2C(C(=O)[O-])=C(C[n+]3ccc(N)n3CCO)CS[C@H]12)c1csc(N)n1 | – | -0.858% (inactive)
CCOC(=O)[C@H](CCc1ccccc1)N[C@@H](C)C(=O)N1[C@H](C(=O)O)C[C@H]2CCCC[C@@H]21 | inactive | –
COc1ccc(/C=C/C(=O)O)cc1 | – | 1.13% (inactive)
O=[N+]([O-])c1ccc(O)c2ncccc12 | 10.6 µM (active) | –
COc1ccc([C@@H]2CC(=O)c3c(O)cc(O[C@@H]4O[C@H](CO[C@@H]5O[C@@H](C)[C@H](O)[C@@H](O)[C@H]5O)[C@@H](O)[C@H](O)[C@H]4O)cc3O2)cc1O | – | -6.49% [at 32.5 µM] (inactive)
O=C1OC(=O)c2cc(-c3ccc4c(c3)C(=O)OC4=O)ccc21 | – | -3.5% (inactive)
COc1cc([C@@H]2c3cc4c(cc3[C@@H](O[C@@H]3O[C@@H]5CO[C@@H](C)O[C@H]5[C@H](O)[C@H]3O)[C@H]3COC(=O)[C@H]23)OCO4)cc(OC)c1O | inactive | –
O=C(O)CCCC/C=C(\c1ccccc1)c1cccnc1 | – | -0.718% (inactive)
CC(=O)N[C@@H](C=O)[C@H](O)[C@H](O)[C@@H](O)CO | inactive | –
CN(C)CCOc1ccc(/C(=C(/CCCl)c2ccccc2)c2ccccc2)cc1 | 45.5 µM (active) | –
O=C(Cn1cnnn1)N[C@@H]1C(=O)N2C(C(=O)O)=C(CSc3nncs3)CS[C@H]12 | inactive | –
C/C(=C(/CCO)SSCC1CCCO1)N(C=O)Cc1cnc(C)nc1N (centres undefined) | – | -1.1% (inactive)
c1ccc2cc3c4ccccc4c4ccccc4c3cc2c1 | – | -1.14% [at 95 µM] (inactive)
CC(C)=CCC/C(C)=C/CC/C(C)=C/CC/C=C(\C)CC/C=C(\C)CCC=C(C)C | inactive | –
Cc1c(N)nc([C@H](CC(N)=O)NC[C@H](N)C(N)=O)nc1C(=O)N[C@H](C(=O)N[C@H](C)[C@@H](O)[C@H](C)C(=O)N[C@H](C(=O)NCCc1nc(-c2nc(C(=O)NCCCCN=C(N)N)cs2)cs1)[C@@H](C)O)[C@@H](O[C@@H]1O[C@@H](CO)[C@@H](O)[C@H](O)[C@@H]1O[C@H]1O[C@H](CO)[C@@H](O)[C@H](OC(N)=O)[C@@H]1O)c1cnc[nH]1 | inactive | –
CC(C)(S)C(=O)N[C@@H](CS)C(=O)O | inactive | –
Cc1ccc(Cl)c(N)c1Cl | – | -9.52% (inactive)
C[S+](CC[C@H](N)C(=O)O)C[C@H]1O[C@@H](n2cnc3c(N)ncnc32)[C@H](O)[C@@H]1O (some centres undefined) | inactive | –

Compound | Potency | activity change, negative = cytotoxicity
NC(=O)[C@@H]1CCCN1C(=O)[C@H](Cc1cnc[nH]1)NC(=O)[C@@H]1CCC(=O)N1 | – | 9.3% (inactive)
NC(N)=NCc1cccc(I)c1 | inactive | –
CC(CNC(=O)c1cccnc1)NC(=O)c1cccnc1 (centres undefined) | – | 3.98% (inactive)
O=C1CCC(c2ccccc2)(C2CCN(Cc3ccccc3)CC2)C(=O)N1 (centres undefined) | – | -1.65% (inactive)
CC[C@H]1OC(=O)C[C@@H](O)[C@H](C)[C@@H](O[C@@H]2O[C@H](C)[C@@H](O[C@H]3C[C@@](C)(O)[C@@H](O)[C@H](C)O3)[C@H](N(C)C)[C@H]2O)[C@@H](CC=O)C[C@@H](C)C(=O)/C=C/C(C)=C/[C@@H]1CO[C@@H]1O[C@H](C)[C@@H](O)[C@@H](OC)[C@H]1OC | inactive | –
Cc1cnc(C(=O)O)c[n+]1[O-] | inactive | –
CCOC(=O)COc1ccc2c(=O)cc(-c3ccccc3)oc2c1 | inactive | –
CC(C)c1ncc([N+](=O)[O-])n1C | – | 0.747% (inactive)
NCCCC[C@H](NC(=O)[C@@H]1CCCN1C(=O)[C@@H]1CSSC[C@H](N)C(=O)N[C@@H](Cc2ccc(O)cc2)C(=O)N[C@@H](Cc2ccccc2)C(=O)N[C@@H](CCC(N)=O)C(=O)N[C@@H](CC(N)=O)C(=O)N1)C(=O)NCC(N)=O | inactive | –
Cc1cc(=O)c(C(=O)N[C@@H](C(=O)N[C@@H]2C(=O)N3C(C(=O)O)=C(CSc4nnnn4C)CS[C@H]23)c2ccc(O)cc2)c[nH]1 | – | 3.34% (inactive)
CCOc1ccc(NC(=S)Nc2ccc(OCC)cc2)cc1 | – | 1.28% (inactive)
COc1ccc(/C=C/C(=O)Nc2ccccc2C(=O)O)cc1OC | – | 2.31% (inactive)
CC(=O)NC[C@H]1CN(c2ccc(N3CCOCC3)c(F)c2)C(=O)O1 | – | -6.13% (inactive)
CN1C(C(=O)Nc2ccccn2)C(=O)c2sc(Cl)cc2S1(=O)=O (centres undefined) | – | -2.29% (inactive)
Cc1cn([C@H]2C[C@H](O)[C@@H](CO)O2)c(=O)[nH]c1=O | – | 8.78% (inactive)
C[N+]1(CCCCC[N+]2(C)CCCC2)CCCC1 | – | 7.56% (inactive)
NC[C@@H]1CC[C@@H](N)[C@@H](O[C@H]2[C@H](O)[C@@H](O[C@H]3O[C@H](CO)[C@@H](O)[C@H](N)[C@H]3O)[C@H](N)C[C@@H]2N)O1 | – | 27.3% (inactive)
CCCCCCCCCCCCCCCCC(C(=O)O)C(O)(CC(=O)O)C(=O)O (centres undefined) | – | 3.23% (inactive)

Target: Aryl hydrocarbon receptor (Homo sapiens) (UniProt P35869)
Sequence (P35869 whole entry, looked up): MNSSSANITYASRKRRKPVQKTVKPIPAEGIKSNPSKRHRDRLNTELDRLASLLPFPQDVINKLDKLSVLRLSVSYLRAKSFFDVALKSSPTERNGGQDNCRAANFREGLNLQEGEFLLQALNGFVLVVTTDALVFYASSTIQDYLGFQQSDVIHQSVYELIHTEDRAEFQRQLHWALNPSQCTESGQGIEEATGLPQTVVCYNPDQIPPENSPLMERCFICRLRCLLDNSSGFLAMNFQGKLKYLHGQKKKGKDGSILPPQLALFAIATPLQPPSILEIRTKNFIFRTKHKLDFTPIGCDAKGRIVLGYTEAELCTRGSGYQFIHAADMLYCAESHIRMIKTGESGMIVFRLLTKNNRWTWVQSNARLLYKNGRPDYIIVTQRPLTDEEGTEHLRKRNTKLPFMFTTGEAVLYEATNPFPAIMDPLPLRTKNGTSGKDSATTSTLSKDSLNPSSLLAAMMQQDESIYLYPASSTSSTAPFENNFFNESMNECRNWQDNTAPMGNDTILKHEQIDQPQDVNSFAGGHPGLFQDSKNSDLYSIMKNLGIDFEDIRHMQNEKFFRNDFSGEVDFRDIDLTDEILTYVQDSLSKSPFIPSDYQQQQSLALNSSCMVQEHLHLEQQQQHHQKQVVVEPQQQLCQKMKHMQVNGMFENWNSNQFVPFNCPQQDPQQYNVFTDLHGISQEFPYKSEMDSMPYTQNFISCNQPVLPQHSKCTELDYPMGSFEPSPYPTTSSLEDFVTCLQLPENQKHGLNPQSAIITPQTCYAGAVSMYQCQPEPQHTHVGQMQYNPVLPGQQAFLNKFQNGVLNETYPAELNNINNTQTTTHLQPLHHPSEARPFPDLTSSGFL
Assay: qHTS assay to identify small molecule that activate the aryl hydrocarbon receptor (AhR) signaling pathway (AID 743085); further: nearly all actives have a fitted effect of over 15% in size;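 on activation: HG2L7.5c1 human HepG2 liver cells with stably integrated DRE-driven firefly reporter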
Conditions: HepG2 AhR-luc (HG2L7.5c1), luciferase, 24 h; series mostly up to 70.3 µM; activation: at the top concentration
In short: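 Measured in HG2L7.5c1 cells: CellTiter-Fluor signal (30 min incubation, 37C) for viability, then luciferase luminescence (30 min, room temperature). Compound contact time was 24 h at 37C, following a 5 h pre-incubation.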

Compound | Potency | activation
Cc1onc(-c2c(F)cccc2Cl)c1C(=O)N[C@@H]1C(=O)N2[C@@H]1SC(C)(C)[C@@H]2C(=O)O | inactive | –
CO/N=C(\C(=O)N[C@@H]1C(=O)N2C(C(=O)[O-])=C(C[n+]3ccc(N)n3CCO)CS[C@H]12)c1csc(N)n1 | – | -1.59% (inactive)
CCOC(=O)[C@H](CCc1ccccc1)N[C@@H](C)C(=O)N1[C@H](C(=O)O)C[C@H]2CCCC[C@@H]21 | inactive | –
COc1ccc(/C=C/C(=O)O)cc1 | – | -0.739% (inactive)
O=[N+]([O-])c1ccc(O)c2ncccc12 | 3.35 µM (active) | –
COc1ccc([C@@H]2CC(=O)c3c(O)cc(O[C@@H]4O[C@H](CO[C@@H]5O[C@@H](C)[C@H](O)[C@@H](O)[C@H]5O)[C@@H](O)[C@H](O)[C@H]4O)cc3O2)cc1O | – | 0.0222% [at 32.5 µM] (inactive)
O=C1OC(=O)c2cc(-c3ccc4c(c3)C(=O)OC4=O)ccc21 | – | 0.0855% (inactive)
COc1cc([C@@H]2c3cc4c(cc3[C@@H](O[C@@H]3O[C@@H]5CO[C@@H](C)O[C@H]5[C@H](O)[C@H]3O)[C@H]3COC(=O)[C@H]23)OCO4)cc(OC)c1O | inactive | –
O=C(O)CCCC/C=C(\c1ccccc1)c1cccnc1 | – | -1.34% (inactive)
CC(=O)N[C@@H](C=O)[C@H](O)[C@H](O)[C@@H](O)CO | inactive | –
CN(C)CCOc1ccc(/C(=C(/CCCl)c2ccccc2)c2ccccc2)cc1 | inactive | –
O=C(Cn1cnnn1)N[C@@H]1C(=O)N2C(C(=O)O)=C(CSc3nncs3)CS[C@H]12 | inactive | –
C/C(=C(/CCO)SSCC1CCCO1)N(C=O)Cc1cnc(C)nc1N (centres undefined) | inactive | –
c1ccc2cc3c4ccccc4c4ccccc4c3cc2c1 | 0.0973 µM (active) | –
CC(C)=CCC/C(C)=C/CC/C(C)=C/CC/C=C(\C)CC/C=C(\C)CCC=C(C)C | inactive | –
Cc1c(N)nc([C@H](CC(N)=O)NC[C@H](N)C(N)=O)nc1C(=O)N[C@H](C(=O)N[C@H](C)[C@@H](O)[C@H](C)C(=O)N[C@H](C(=O)NCCc1nc(-c2nc(C(=O)NCCCCN=C(N)N)cs2)cs1)[C@@H](C)O)[C@@H](O[C@@H]1O[C@@H](CO)[C@@H](O)[C@H](O)[C@@H]1O[C@H]1O[C@H](CO)[C@@H](O)[C@H](OC(N)=O)[C@@H]1O)c1cnc[nH]1 | inactive | –
CC(C)(S)C(=O)N[C@@H](CS)C(=O)O | inactive | –
Cc1ccc(Cl)c(N)c1Cl | – | -0.33% (inactive)
C[S+](CC[C@H](N)C(=O)O)C[C@H]1O[C@@H](n2cnc3c(N)ncnc32)[C@H](O)[C@@H]1O (some centres undefined) | – | 2.83% (inactive)

Compound | Potency | activation
NC(=O)[C@@H]1CCCN1C(=O)[C@H](Cc1cnc[nH]1)NC(=O)[C@@H]1CCC(=O)N1 | – | 0.0211% (inactive)
NC(N)=NCc1cccc(I)c1 | inactive | –
CC(CNC(=O)c1cccnc1)NC(=O)c1cccnc1 (centres undefined) | – | -0.7% (inactive)
O=C1CCC(c2ccccc2)(C2CCN(Cc3ccccc3)CC2)C(=O)N1 (centres undefined) | – | -0.415% (inactive)
CC[C@H]1OC(=O)C[C@@H](O)[C@H](C)[C@@H](O[C@@H]2O[C@H](C)[C@@H](O[C@H]3C[C@@](C)(O)[C@@H](O)[C@H](C)O3)[C@H](N(C)C)[C@H]2O)[C@@H](CC=O)C[C@@H](C)C(=O)/C=C/C(C)=C/[C@@H]1CO[C@@H]1O[C@H](C)[C@@H](O)[C@@H](OC)[C@H]1OC | inactive | –
Cc1cnc(C(=O)O)c[n+]1[O-] | inactive | –
CCOC(=O)COc1ccc2c(=O)cc(-c3ccccc3)oc2c1 | – | 8.7% (inactive)
CC(C)c1ncc([N+](=O)[O-])n1C | – | -0.259% (inactive)
NCCCC[C@H](NC(=O)[C@@H]1CCCN1C(=O)[C@@H]1CSSC[C@H](N)C(=O)N[C@@H](Cc2ccc(O)cc2)C(=O)N[C@@H](Cc2ccccc2)C(=O)N[C@@H](CCC(N)=O)C(=O)N[C@@H](CC(N)=O)C(=O)N1)C(=O)NCC(N)=O | inactive | –
Cc1cc(=O)c(C(=O)N[C@@H](C(=O)N[C@@H]2C(=O)N3C(C(=O)O)=C(CSc4nnnn4C)CS[C@H]23)c2ccc(O)cc2)c[nH]1 | – | -1.19% (inactive)
CCOc1ccc(NC(=S)Nc2ccc(OCC)cc2)cc1 | – | -0.0984% (inactive)
COc1ccc(/C=C/C(=O)Nc2ccccc2C(=O)O)cc1OC | 3.35 µM (active) | –
CC(=O)NC[C@H]1CN(c2ccc(N3CCOCC3)c(F)c2)C(=O)O1 | – | -0.0046% (inactive)
CN1C(C(=O)Nc2ccccn2)C(=O)c2sc(Cl)cc2S1(=O)=O (centres undefined) | – | 2.29% (inactive)
Cc1cn([C@H]2C[C@H](O)[C@@H](CO)O2)c(=O)[nH]c1=O | – | -2.18% (inactive)
C[N+]1(CCCCC[N+]2(C)CCCC2)CCCC1 | – | -0.888% (inactive)
NC[C@@H]1CC[C@@H](N)[C@@H](O[C@H]2[C@H](O)[C@@H](O[C@H]3O[C@H](CO)[C@@H](O)[C@H](N)[C@H]3O)[C@H](N)C[C@@H]2N)O1 | – | -0.0962% (inactive)
CCCCCCCCCCCCCCCCC(C(=O)O)C(O)(CC(=O)O)C(=O)O (centres undefined) | – | -1.49% (inactive)
